We go through 5 molecules from PubChem BioAssay (EPA / NIEHS).

SMILES strings stand for the structures. Activity calls are given as the source filed them. Rule for the calls: active = hit-call score of the fitted dose curve at least 0.9, where 1 is the maximum; inactive = score below 0.9.

Assay [1] can be described thus: ATG_CRE_CIS: Attagene CIS-FACTORIAL HepG2 Assay for human cAMP Responsive Element (CRE) binding protein 3 (AID 2282926). To be noted: HepG2 CRE cis-reporter, Attagene multiplexed mRNA; actives raise or lower the signal. An outline of the steps:
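We dosed HepG2 cells bearing multiple cis-promoter reporter units for 24 h and measured reporter mRNA by RT-PCR with capillary electrophoresis detection. Bidirectional concentration-response fitting used DMSO as negative control.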

Assay [2] deals with CCAAT/enhancer-binding protein beta (Homo sapiens) (UniProt P17676). The assay is described as follows: ATG_C_EBP_CIS: Attagene CIS-FACTORIAL HepG2 Assay for human CCAAT/Enhancer Binding Protein (C/EBP) beta (AID 2282927). To be noted: HepG2 Attagene cis-factorial transcription factor reporter; actives raise or lower the signal. The procedure, abridged:
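HepG2 transiently transfected with multiplexed reporter units under cis-regulatory promoters reporting endogenous C/EBPb activity. After 24 h exposure, reporter mRNA assayed by RT-PCR, fluorescent labelling, HpaI digestion and capillary electrophoresis; bidirectional fitting versus DMSO.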

A short description of assay [3]: ATG_CMV_CIS: Attagene CIS-FACTORIAL HepG2 Assay for human CMV (Internal Marker) (AID 2282928).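 Note: endpoint acts as a background internal control marker rather than a target.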 The following applies: HepG2 CMV promoter reporter, transcription factor profiling; actives raise or lower the signal. An outline of the steps:
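Cell system: HepG2, transiently transfected multiple reporter units under cis promoters. Exposure: 24 h. Detection: RT-PCR, FAM labeling, HpaI digestion, capillary electrophoresis. Analysis: bidirectional, DMSO baseline.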

Assay [4] can be described thus: ATG_DR4_LXR_CIS: Attagene CIS-FACTORIAL HepG2 Assay for human Liver X Receptor (LXR), DR4 submotif (AID 2282929). The following applies: HepG2 Attagene DR4 cis-reporter, mRNA transcription; actives raise or lower the signal. The procedure, abridged: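 HepG2 cells transiently transfected with cis-promoter-driven multiplexed reporter units (DR4 element) were dosed for 24 h. Reporter mRNA was quantified by RT-PCR, fluorescent primer extension, HpaI digestion and capillary electrophoresis; bidirectional fitting versus DMSO baseline.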

Assay [5] addresses Aryl hydrocarbon receptor (Homo sapiens) (UniProt P35869). The assay is described as follows: ATG_Ahr_CIS: Attagene CIS-FACTORIAL HepG2 Assay for human Aryl Hydrocarbon Receptor (Ahr) (AID 2282930). The following applies: HepG2 AhR cis-factorial reporter transcription; actives raise or lower the signal. An outline of the steps: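 HepG2 cells transiently transfected with cis-element-driven multiplexed reporter units; endogenous AhR activity read as reporter mRNA 24 h after dosing, via RT-PCR, 6-FAM labelling, HpaI digestion and capillary electrophoresis. Bidirectional fit relative to DMSO.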

A short description of assay [6]: ATG_AP_1_CIS: Attagene CIS-FACTORIAL HepG2 Assay for human Activator Protein 1 (AP-1) (AID 2282931). To be noted: HepG2 Attagene cis-factorial AP-1 reporter mRNA; actives raise or lower the signal. An outline of the steps:
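HepG2 cells transiently transfected with cis-element-driven multiplex reporter units; 24 h compound exposure. Reporter mRNA quantified by RT-PCR, FAM-labelled fragments resolved by capillary electrophoresis; bidirectional fit versus DMSO baseline.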

Assay [7] can be described thus: ATG_AP_2_CIS: Attagene CIS-FACTORIAL HepG2 Assay for human Activator Protein 2 (AP-2) (AID 2282932). To be noted: HepG2 AP-2 cis-reporter, Attagene transcription factor profiling; actives raise or lower the signal. The procedure, abridged: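 Multiplexed mRNA reporter assay in HepG2: cis-regulated units report endogenous factor activity after 24 h treatment. Fluorescence from capillary electrophoresis of RT-PCR products gives the signal, with DMSO as baseline.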

Assay [8] has as its target Retinoic acid receptor alpha (Homo sapiens) (UniProt P10276). Description: ATG_DR5_RAR_CIS: Attagene CIS-FACTORIAL HepG2 Assay for human Retinoic Acid Receptor Alpha (RARE), DR5 submotif (AID 2282934). The following applies: HepG2 Attagene cis-factorial RARE DR5 reporter, mRNA; actives raise or lower the signal. An outline of the steps:
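HepG2 cells transiently transfected with multiplexed reporter units; DR5 cis-element drives reporter through endogenous transcription factors. After 24 h dosing, reporter mRNA quantified by RT-PCR, fluorescent labeling, HpaI digestion and capillary electrophoresis; bidirectional fitting versus DMSO.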

Assay [9] has as its target Transcription factor E2F1 (Homo sapiens) (UniProt Q01094). Description: ATG_E2F_CIS: Attagene CIS-FACTORIAL HepG2 Assay for human E2F Transcription Factor 1 (AID 2282935). The following applies: HepG2 Attagene cis-reporter, E2F reporter RNA transcripts; actives raise or lower the signal. An outline of the steps: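 Measures reporter transcript levels via RT-PCR with capillary electrophoresis detection in HepG2 cells harboring cis-regulated reporter units; 24 h post-dose; bidirectional curve fitting with DMSO as baseline.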

Assay [10] can be described thus: ATG_E_Box_CIS: Attagene CIS-FACTORIAL HepG2 Assay for human Enhancer Box (E-box) (AID 2282936). To be noted: HepG2 E-box cis-reporter transcription, actives raise or lower the signal. The procedure, abridged: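 First, HepG2 cells receive multiple cis-regulated reporter constructs by transient transfection. Next, chemicals are applied for 24 h. Finally, reporter mRNA is quantified via RT-PCR and capillary electrophoresis, with DMSO as baseline.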

Assay [11] is described as follows: ATG_M_61_CIS: Attagene CIS-FACTORIAL HepG2 Assay for M61 Transcription Factor (Internal Marker) (AID 2282937). To be noted: HepG2 Attagene CIS-FACTORIAL M61 internal marker reporter; actives raise or lower the signal. The procedure, abridged:
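HepG2 cells transiently transfected with cis-element-driven multiple reporter transcription units, dosed for 24 h. Reporter mRNA measured by RT-PCR, 6-FAM primer-extension labelling, HpaI digestion and capillary electrophoresis; bidirectional fit versus DMSO baseline.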

Assay [12] in a line: ATG_EGR_CIS: Attagene CIS-FACTORIAL HepG2 Assay for human Early Growth Response 1 (EGR1) (AID 2282938). To be noted: HepG2 Attagene CIS-FACTORIAL EGR reporter mRNA; actives raise or lower the signal. The procedure, abridged:
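HepG2 cells transiently transfected with cis-promoter-driven multiplexed reporter transcription units; reporter mRNA measured 24 h after compound dosing by RT-PCR, 6-FAM primer extension, HpaI digestion and capillary electrophoresis. Bidirectional fit versus DMSO baseline.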

Assay [13] in a line: ATG_M_19_CIS: Attagene CIS-FACTORIAL HepG2 Assay for M19 Transcription Factor (Internal Marker) (AID 2282939). The following applies: HepG2 Attagene CIS-FACTORIAL M19 internal marker reporter; actives raise or lower the signal. An outline of the steps: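 HepG2 cells transiently transfected with cis-regulated multiple reporter transcription units were dosed for 24 h; reporter mRNA was quantified by RT-PCR, 6-FAM primer-extension labelling, HpaI digestion and capillary electrophoresis, with bidirectional fitting against DMSO baseline.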

Assay [14] is described as follows: ATG_ERE_CIS: Attagene CIS-FACTORIAL HepG2 Assay for Estrogen Response Element (ERE) (AID 2282940). The following applies: HepG2 ERE cis-reporter, Attagene RNA transcript; actives raise or lower the signal. An outline of the steps: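 HepG2 cells transiently transfected with cis-promoter-driven multiplexed reporter transcription units report endogenous TF activity. After 24 h compound exposure, reporter mRNA is quantified by RT-PCR with capillary electrophoresis fluorescence; bidirectional fitting versus DMSO baseline.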

Assay [15] is described as follows: ATG_Ets_CIS: Attagene CIS-FACTORIAL HepG2 Assay for human Erythroblast Transformation Specific (ETS) (AID 2282941). The following applies: HepG2 ETS cis-reporter transcription, actives raise or lower the signal. The procedure, abridged: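 After transient cis-reporter transfection, HepG2 cells receive test chemical for 24 h. Reporter mRNA levels, measured by RT-PCR and capillary electrophoresis fluorescence, are analysed bidirectionally relative to the DMSO baseline.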

For assay [16], the target named is Hepatocyte nuclear factor 3-beta (Homo sapiens) (UniProt Q9Y261). Description: ATG_FoxA2_CIS: Attagene CIS-FACTORIAL HepG2 Assay for human Forkhead box A2 (FOXA2) (AID 2282942). The following applies: HepG2 cis-reporter transcription factor activity, 24 h; actives raise or lower the signal. An outline of the steps:
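HepG2 cells transiently transfected with multiple cis-regulated reporter transcription units, dosed for 24 h. Reporter mRNA measured by RT-PCR, 6-FAM labelling, HpaI digestion and capillary electrophoresis; bidirectional fitting against DMSO baseline.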

Assay [17] in a line: ATG_FoxO_CIS: Attagene CIS-FACTORIAL HepG2 Assay for human Forkhead box O (FoxO) (AID 2282943). To be noted: HepG2 Attagene cis-reporter, FoxO element, mRNA; actives raise or lower the signal. An outline of the steps: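 HepG2 cells transiently transfected with cis-element-driven reporter units report endogenous FoxO activity. After 24 h chemical exposure, reporter mRNA quantified by RT-PCR, fluorescent labeling, HpaI digestion and capillary electrophoresis; bidirectional fit versus DMSO.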

Assay [18] in a line: ATG_GATA_CIS: Attagene CIS-FACTORIAL HepG2 Assay for human GATA Binding Protein (AID 2282944). To be noted: HepG2 GATA cis-element reporter, Attagene multiplex mRNA; actives raise or lower the signal. An outline of the steps: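 HepG2 cells transiently transfected with multiplexed cis-element reporter units reflecting endogenous transcription factor activity; reporter mRNA measured after 24 h dosing by RT-PCR, 6-FAM labeling, HpaI digestion and capillary electrophoresis. Bidirectional fitting versus DMSO baseline.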

Assay [19] is described as follows: ATG_GLI_CIS: Attagene CIS-FACTORIAL HepG2 Assay for human Zinc Finger Protein GLI1 (AID 2282945). The following applies: HepG2, Attagene cis-factorial reporter mRNA, GLI element; actives raise or lower the signal. The procedure, abridged: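 Transiently transfected HepG2 cells report endogenous transcription factor activity via cis-element-driven reporter units. After 24 h compound exposure, reporter mRNA was measured by RT-PCR with capillary electrophoresis; bidirectional fitting against DMSO baseline.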

The nature of assay [20]: ATG_BRE_CIS: Attagene CIS-FACTORIAL HepG2 Assay for human Bone Morphogenetic Protein (BMP) Response Element (BRE) (AID 2282933). The following applies: HepG2 BMP response element reporter, Attagene transcription factor profiling; actives raise or lower the signal. An outline of the steps:
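HepG2 cells transiently transfected with multiplexed cis-element reporter units were dosed with chemical for 24 h. Reporter mRNA was measured by RT-PCR with fluorescent labelling, HpaI digestion and capillary electrophoresis; bidirectional fitting relative to DMSO.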

Chain of Transcription factor E2F1 (Homo sapiens) (Q01094 whole entry, looked up): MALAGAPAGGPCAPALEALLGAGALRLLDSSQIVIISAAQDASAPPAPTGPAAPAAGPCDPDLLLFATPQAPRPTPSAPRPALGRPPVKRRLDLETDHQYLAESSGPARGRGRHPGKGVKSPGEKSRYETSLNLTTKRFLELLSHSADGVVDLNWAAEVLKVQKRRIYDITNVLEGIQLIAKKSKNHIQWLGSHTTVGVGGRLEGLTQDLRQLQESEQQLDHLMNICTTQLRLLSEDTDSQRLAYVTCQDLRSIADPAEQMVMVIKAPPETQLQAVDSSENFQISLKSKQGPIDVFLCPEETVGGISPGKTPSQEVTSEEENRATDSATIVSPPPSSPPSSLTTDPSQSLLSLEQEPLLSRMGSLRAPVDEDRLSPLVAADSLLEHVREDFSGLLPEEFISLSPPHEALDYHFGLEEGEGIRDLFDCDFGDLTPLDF
Chain of Hepatocyte nuclear factor 3-beta (Homo sapiens) (Q9Y261 whole entry, looked up): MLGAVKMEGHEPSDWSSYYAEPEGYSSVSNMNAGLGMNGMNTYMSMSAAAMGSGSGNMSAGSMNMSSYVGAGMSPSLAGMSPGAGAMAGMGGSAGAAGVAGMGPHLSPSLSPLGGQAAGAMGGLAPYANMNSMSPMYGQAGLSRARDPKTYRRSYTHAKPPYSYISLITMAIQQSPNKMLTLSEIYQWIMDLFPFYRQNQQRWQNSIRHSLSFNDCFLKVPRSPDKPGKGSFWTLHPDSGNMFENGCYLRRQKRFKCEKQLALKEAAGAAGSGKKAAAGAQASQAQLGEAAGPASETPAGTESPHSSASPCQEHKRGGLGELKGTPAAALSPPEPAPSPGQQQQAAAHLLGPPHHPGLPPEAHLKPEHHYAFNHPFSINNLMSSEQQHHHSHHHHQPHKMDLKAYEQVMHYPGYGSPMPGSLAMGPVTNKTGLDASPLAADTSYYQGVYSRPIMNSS
Chain of Aryl hydrocarbon receptor (Homo sapiens) (P35869 whole entry, looked up): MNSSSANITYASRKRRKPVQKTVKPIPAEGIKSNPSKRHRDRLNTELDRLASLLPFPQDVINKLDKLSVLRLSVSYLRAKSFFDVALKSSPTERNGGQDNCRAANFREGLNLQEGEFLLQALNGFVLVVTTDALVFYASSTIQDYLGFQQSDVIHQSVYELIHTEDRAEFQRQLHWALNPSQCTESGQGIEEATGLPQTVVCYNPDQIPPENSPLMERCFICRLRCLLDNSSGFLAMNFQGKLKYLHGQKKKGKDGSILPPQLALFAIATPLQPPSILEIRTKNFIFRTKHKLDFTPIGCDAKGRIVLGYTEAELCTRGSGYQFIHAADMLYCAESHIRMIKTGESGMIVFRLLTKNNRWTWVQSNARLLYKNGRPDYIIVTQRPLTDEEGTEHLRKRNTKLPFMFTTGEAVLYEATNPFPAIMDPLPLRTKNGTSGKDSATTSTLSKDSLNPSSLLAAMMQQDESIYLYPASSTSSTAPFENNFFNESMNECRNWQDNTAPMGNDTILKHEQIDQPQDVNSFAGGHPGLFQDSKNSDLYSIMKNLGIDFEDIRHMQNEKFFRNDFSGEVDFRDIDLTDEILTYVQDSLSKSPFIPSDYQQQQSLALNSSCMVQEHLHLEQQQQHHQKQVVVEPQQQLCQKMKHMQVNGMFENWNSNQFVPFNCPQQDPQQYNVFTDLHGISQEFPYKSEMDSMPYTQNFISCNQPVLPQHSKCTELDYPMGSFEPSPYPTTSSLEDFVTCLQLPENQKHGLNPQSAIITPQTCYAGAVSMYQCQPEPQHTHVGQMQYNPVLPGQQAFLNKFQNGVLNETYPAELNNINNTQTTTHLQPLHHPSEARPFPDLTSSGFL
Chain of CCAAT/enhancer-binding protein beta (Homo sapiens) (P17676 whole entry, looked up): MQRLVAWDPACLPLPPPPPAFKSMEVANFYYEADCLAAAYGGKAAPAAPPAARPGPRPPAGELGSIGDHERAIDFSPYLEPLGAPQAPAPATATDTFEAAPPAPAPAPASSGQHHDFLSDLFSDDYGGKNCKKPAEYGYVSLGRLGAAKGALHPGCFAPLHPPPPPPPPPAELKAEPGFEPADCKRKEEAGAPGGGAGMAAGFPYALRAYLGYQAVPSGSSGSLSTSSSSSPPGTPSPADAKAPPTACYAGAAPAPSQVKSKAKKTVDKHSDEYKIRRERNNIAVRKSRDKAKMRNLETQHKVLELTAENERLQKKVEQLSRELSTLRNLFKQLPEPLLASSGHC
Chain of Retinoic acid receptor alpha (Homo sapiens) (P10276 whole entry, looked up): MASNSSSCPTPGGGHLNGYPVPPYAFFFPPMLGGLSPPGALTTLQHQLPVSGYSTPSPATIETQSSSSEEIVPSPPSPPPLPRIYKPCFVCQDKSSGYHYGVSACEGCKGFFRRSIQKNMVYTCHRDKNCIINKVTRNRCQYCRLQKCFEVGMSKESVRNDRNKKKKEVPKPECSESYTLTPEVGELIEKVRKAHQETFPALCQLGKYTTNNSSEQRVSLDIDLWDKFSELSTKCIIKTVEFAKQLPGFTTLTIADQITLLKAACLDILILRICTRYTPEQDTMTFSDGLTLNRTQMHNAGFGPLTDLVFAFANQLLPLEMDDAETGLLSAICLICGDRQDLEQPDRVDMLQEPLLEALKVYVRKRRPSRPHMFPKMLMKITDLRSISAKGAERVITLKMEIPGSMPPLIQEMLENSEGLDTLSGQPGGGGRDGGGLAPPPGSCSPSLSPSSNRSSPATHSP

Turning to `COP(N)(=S)OC`, the call in assay [1], in assay [2], in [3], in assay [4], in assay [5] and in assay [6] was inactive. For the same molecule, the molecule was classed as inactive in assay [7], in assay [8], in assay [9], in assay [10], in assay [11] and in assay [12]. Further, the outcome in assay [13], in assay [14], in [15], in [16], in assay [17] and in [18] was inactive. Also, the result in assay [19] was inactive.

As to `FC(F)(F)C(F)(C(F)(F)F)C(F)(F)C(F)(F)CC1CO1` (stereo not drawn), the result in assay [1], in [2], in [3], in assay [4], in assay [5] and in [6] was inactive. For the same molecule, the call in [7], in [8], in assay [9], in [10], in assay [12] and in assay [13] was inactive. Also, the outcome in assay [14], in assay [15], in assay [16], in [17], in assay [18] and in assay [19] was inactive.

Regarding `Cc1ccc(O)cc1C`, the outcome in [2], in assay [3], in assay [4], in [5], in assay [7] and in assay [20] was inactive. In addition, the call in assay [8], in assay [9], in assay [10], in [11], in assay [12] and in assay [13] was inactive. Also, the result in [15], in [16], in [17], in [18] and in assay [19] was inactive. In addition, in assay [14], the half-maximal activity concentration (AC50) is 160 µM (active).

Turning to `CCOP(=S)(OCC)SCSc1ccc(Cl)cc1`, the result in assay [1], in [2], in assay [3], in [4], in assay [5] and in assay [6] was inactive. In addition, the outcome in assay [7], in [8], in assay [9], in assay [10], in assay [11] and in [12] was inactive. In addition, the result in [13], in assay [15], in assay [16], in [17], in assay [18] and in assay [19] was inactive. In addition, the half-maximal activity concentration (AC50) in assay [14] was 4.21 µM (active).

As to `CCCCC(CC)COP(=O)(Oc1ccccc1)Oc1ccccc1` (stereo not drawn), the outcome in [1], in assay [2], in [7], in assay [8], in assay [9] and in [10] was inactive. For the same molecule, the call in [11], in assay [13], in assay [15], in assay [16], in assay [17] and in assay [18] was inactive. Further, the AC50 was 35.4 µM (active) in [3]; 26.1 µM (active) in [4]; 17.8 µM (active) in [5]; 29.5 µM (active) in assay [6]; 57.6 µM (active) in assay [12]; 6.77 µM (active) in assay [14]. The half-maximal activity concentration (AC50) in assay [19] was 100 µM (active).

What is called AC50 is the concentration giving half of the maximal activity seen.
